The results in this text go back to PubChem BioAssay (NCI).

Test [1] in a line: NCI Yeast Anticancer Drug Screen. Data for the rad50 strain (AID 155).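 Further: 0% = growth of vehicle-only cultures of the same strain.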 The settings on record: S. cerevisiae rad50 strain growth inhibition; at 50.0 µM; stronger effect = higher value. The method, boiled down: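 Vehicle-treated cultures provide the reference for the growth inhibition reported for compound-exposed, repair-deficient yeast.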
Test [2] is described as follows: NCI Yeast Anticancer Drug Screen. Data for the mec2-1 strain (AID 157). The note with it: S. cerevisiae mec2-1 strain, at 50.0 µM, stronger effect = higher value. The method in brief:
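mec2-1 yeast strain, carrying an alteration in DNA damage repair or cell cycle control, was exposed to compounds; growth inhibition was measured relative to vehicle-treated controls.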

Test [3] can be described thus: NCI Yeast Anticancer Drug Screen. Data for the sgs1 mgt1 strain (AID 161).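 Further: 0% = growth of cultures given vehicle only.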 The note with it: S. cerevisiae sgs1 mgt1 strain, at 50.0 µM, stronger effect = higher value. The method in brief: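 Percent growth inhibition was derived by comparing compound-exposed mutant yeast with vehicle-exposed cultures. The strain carries alterations in DNA damage repair.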
A short description of test [4]: NCI Yeast Anticancer Drug Screen. Data for the cln2 rad14 strain (AID 165).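 Further: 0% = growth equal to vehicle treated cultures.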 The note with it: S. cerevisiae cln2 rad14 strain, at 50.0 µM, stronger effect = higher value. The method, boiled down: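 Yeast carrying cln2 and rad14 alterations (cell cycle control and DNA damage repair) were exposed to compounds. Growth inhibition was measured against vehicle-treated controls.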

The nature of test [5]: NCI Yeast Anticancer Drug Screen. Data for the bub3 strain (AID 167). The settings on record: S. cerevisiae bub3 mutant strain, at 50.0 µM, stronger effect = higher value. The method in brief: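 Mutant yeast screening strain plus compound; vehicle-treated cultures serve as the 0% inhibition reference.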
Test [6] in a line: NCI Yeast Anticancer Drug Screen. Data for the mlh1 rad18 strain (AID 175). The settings on record: S. cerevisiae mlh1 rad18 strain growth inhibition; at 50.0 µM; stronger effect = higher value. The method in brief:
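Growth inhibition of the yeast strain was measured after compound exposure and expressed relative to vehicle-treated controls. The strain carries defined defects in DNA damage repair.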

Molecules are shown by their SMILES. This is part of a sample that, as a whole, favours compounds with a hit. Of some 79,000 tested, about 15% had one in any assay. A number with no mark means an inactive call. Active and inactive are the calls of the source. No stated cut-off is given here; in the data, active means growth inhibition above about 70%; inactive means the rest. Where a SMILES comes first, the peptide text is derived from it. Bridges are numbered along the chain shown (N, C = ends).

As to `Cc1ccc(C)c(N=C2NC(=O)C(CC(=O)Nc3ccc(Cl)cc3Cl)S2)c1` (stereo not given), the growth inhibition in test [1] is -7.5%; in test [2] it was 2.75%; in test [3] it was -9.65%; in test [4], 24.7%; in test [5], -10.9%; in test [6] it was -32.6%.
As for `CC12CCCCC1C1=C(CCCC1)CC2` (stereo not given), the growth inhibition in test [1] was -4.1%; in test [2] it was -4.95%; in test [3], -5.35%; in test [4], 9.4%; in test [5] it was 6.7%; in test [6], -17.6%.
Turning to `CCOC(=O)C1(C(=O)OCC)CSC1`, the growth inhibition is -16.6% in test [1]; -5.45% in test [2]; -17.1% in test [3]; 3.85% in test [4]; -17.8% in test [5]; -22.3% in test [6].
Regarding `CC(=O)C(OCCCl)OCCCl`, the growth inhibition is 2.9% in test [1]; -7.65% in test [2]; 1.6% in test [3]; -1.5% in test [4]; 0.3% in test [5]; -2.95% in test [6].
On to `CSCCC(O)C(=O)O` (stereo not given), for which the growth inhibition in test [1] is 21.8%; in test [2] it was -7.4%; in test [3], 19.5%; in test [4], 28.2%; in test [5], -2.55%; in test [6] it was 17%.
With `Cc1ccc(NC(=S)Nc2cccc(C(F)(F)F)c2)cc1C`, the growth inhibition in test [1] is -11.9%; in test [2], -4.45%; in test [3] it was -5.75%; in test [4], 4.85%; in test [5], -7.3%; in test [6], 20.6%.
In the case of `NC(=O)C1=NNc2ccccc2C(=O)N1c1ccccc1`, the growth inhibition was 8.3% in test [1]; -10.2% in test [2]; -20.1% in test [3]; 9.9% in test [4]; 6.9% in test [5]; 2.55% in test [6].
With `C=C1C(=O)OC2CC3(CO3)C3C(O)C(O)CC3(C)CC12` (stereo not given), the growth inhibition in test [1] is 2.4%; in test [2] it was 2.45%; in test [3] it was -14.2%; in test [4], -13.6%; in test [5], -42.5%; in test [6] it was -70.7%.
On to `CCCOC(=O)Nc1cccc(C)c1`, for which the growth inhibition in test [1] was 17.7%; in test [2] it was -5.65%; in test [3] it was -15.7%; in test [4], 0.4%; in test [5] it was 3%; in test [6], 8.95%.
On to `CCOC(=O)C1CSSCC(N)C(=O)N1` (stereo not drawn) (H-Cys-Cys-OEt; disulfide 1-2; configuration not given here), for which the growth inhibition in test [1] is 5.65%; in test [2] it was -1.25%; in test [3], -11.6%; in test [4], -48.8%; in test [5], -11.6%; in test [6], 4.7%.
On to `CCOC(=O)[C@H]1CSC[C@@H](C(=O)OC)N1`, for which the growth inhibition in test [1] is -13.6%; in test [2], -4.7%; in test [3] it was -10.6%; in test [4], 4.45%; in test [5], 5.15%; in test [6], -4.9%.
Take `O=c1c(Cl)cc(Cl)cn1S(=O)(=O)c1ccc([N+](=O)[O-])cc1`: the growth inhibition in test [1] is 99.1% (active); in test [2], 95.3% (active); in test [3], 98.9% (active); in test [4], 98.7% (active); in test [5], 97.7% (active); in test [6], 98.9% (active).
On to `CC(O)C(N=Cc1ccccc1[O-])C(=O)[O-].CC(O)C(N=Cc1ccccc1[O-])C(=O)[O-].[Co+2]` (stereo not given), for which the growth inhibition was -7% in test [1]; -2.05% in test [2]; -16.6% in test [3]; 4.4% in test [4]; 7.65% in test [5]; -25.9% in test [6].
Consider `CCOC(=O)C1C(c2ccc(N(C)C)cc2)c2cc3c(cc2OC1(C)N1CCCC1)OCO3` (stereo not given), for which the growth inhibition is -13.6% in test [1]; 9.1% in test [2]; -2.1% in test [3]; 14.3% in test [4]; -3.15% in test [5]; 2.85% in test [6].
As to `COc1cc(C2SCCCCCCCCCCSC(c3ccc(O)c(OC)c3)SCCCCCCCCCCS2)ccc1O` (stereo not given), the growth inhibition in test [1] was -24.6%; in test [2] it was -24.8%; in test [3], -29.2%; in test [4], -18.9%; in test [5] it was -30.2%; in test [6], -6.9%.
Turning to `C(=C\c1ccccn1)/c1ccc(/C=C/c2ccccn2)cc1`, the growth inhibition in test [1] is -31.2%; in test [2], 18.6%; in test [3], 8.3%; in test [4], -26.8%; in test [5] it was 3.25%; in test [6], 13.7%.
Take `CCOC(=O)CSc1cc(C)[o+]c(C)c1`: the growth inhibition is 4.6% in test [1]; 6.25% in test [2]; 6.8% in test [3]; 15% in test [4]; -6.4% in test [5]; -3.15% in test [6].
Turning to `CCN(CC)c1cc2c3c(c1)CCCN3CCC2`, the growth inhibition in test [1] is -20.9%; in test [2] it was -27.9%; in test [3] it was -3.85%; in test [4] it was 2.55%; in test [5], -8.1%; in test [6], -0.65%.
As to `O=C(O)C1COCOC1c1ccccc1` (stereo not given), the growth inhibition was -1.6% in test [1]; -10.3% in test [2]; 3% in test [3]; -14.9% in test [4]; -4.05% in test [5]; 6.9% in test [6].
Consider `CCn1c2ccc(C(=O)CCCN(C)C)cc2c2cc(C(=O)CCCN(C)C)ccc21`, for which the growth inhibition in test [1] is 5.15%; in test [2], -33.3%; in test [3] it was 8.5%; in test [4], 4.05%; in test [5] it was 14.2%; in test [6], -21.9%.
